The record followed here is PubChem BioAssay (EPA / NIEHS).

Results filed as inconclusive are left out. Activity calls are given as the source filed them. Rule for the calls, unless noted: active = hit-call score of the fitted dose curve at least 0.9, where 1 is the maximum; inactive = score below 0.9.

The nature of experiment [1]: ATG_PXRE_CIS: Attagene CIS-FACTORIAL HepG2 Assay for human Pregnane X Receptor Element (PXRE) (AID 2282957). The settings on record: HepG2 Attagene CIS-FACTORIAL PXRE reporter, mRNA; actives raise or lower the signal. In short, it runs like this: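 HepG2 cells transiently transfected with cis-regulated multiple reporter transcription units; endogenous factor activity measured as reporter mRNA 24 h after dosing. RT-PCR, fluorescent primer extension, HpaI digestion, capillary electrophoresis; bidirectional fit versus DMSO baseline.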

A short description of experiment [2]: ATG_PPRE_CIS: Attagene CIS-FACTORIAL HepG2 Assay for human Peroxisome Proliferator-activated Response Element (PPRE) (AID 2282958). The settings on record: HepG2 PPRE cis-element reporter, Attagene transcription factor profiling; actives raise or lower the signal. In short, it runs like this: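 HepG2, transient MRTU transfection (cis promoter elements, endogenous TFs). 24 h dosing. RNA → oligo(dT) RT → PCR → 6-FAM primer extension → HpaI digest → CE. Bidirectional fit vs DMSO.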

Experiment [3] is described as follows: ATG_RORE_CIS: Attagene CIS-FACTORIAL HepG2 Assay for human RAR-related Orphan Receptor Element (RORE) (AID 2282959). The settings on record: HepG2 Attagene cis-factorial RORE reporter, mRNA; actives raise or lower the signal. In short, it runs like this:
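Transient MRTU transfection of human HepG2 liver cells (FuGene 6); 24 h compound exposure; TriZol RNA, oligo(dT) RT, PCR, FAM labeling, HpaI cut, CE fragment analysis. DMSO = negative control/baseline.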

Experiment [4] can be described thus: ATG_Sox_CIS: Attagene CIS-FACTORIAL HepG2 Assay for human SRY-box transcription factor (SOX) (AID 2282960). Conditions: HepG2 Attagene cis-factorial SOX reporter, mRNA; actives raise or lower the signal. An outline of the steps:
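Endogenous factor activity in human liver HepG2 cells carrying transfected cis-regulated reporter units. RNA taken 24 h post-dose, reverse-transcribed, PCR-amplified and sized by capillary electrophoresis. Gain or loss of signal fitted relative to DMSO.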

Experiment [5] deals with Transcription factor Sp1 (Homo sapiens) (UniProt P08047). Description: ATG_Sp1_CIS: Attagene CIS-FACTORIAL HepG2 Assay for human Specificity Protein 1 (Sp1) (AID 2282961). Conditions: HepG2 Sp1 cis-reporter transcription, actives raise or lower the signal. An outline of the steps:
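Transient MRTU-transfected HepG2, 24 h compound exposure. Total RNA → oligo(dT) RT → PCR of reporter → 6-FAM primer extension → HpaI digest → CE. Endpoint fitted both directions vs DMSO.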

Experiment [6] is described as follows: ATG_SREBP_CIS: Attagene CIS-FACTORIAL HepG2 Assay for human Sterol Regulatory Element Binding (SREBP) (AID 2282962). The settings on record: HepG2 Attagene cis-factorial SREBP reporter, mRNA; actives raise or lower the signal. An outline of the steps:
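Transfected HepG2 (cis-regulated reporter library, endogenous TFs) → compound 24 h → total RNA → oligo(dT) RT → reporter-specific PCR → FAM primer extension, HpaI cut → CE fluorescence. Fit bidirectional vs DMSO.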

Experiment [7] concerns the target Signal transducer and activator of transcription 3 (Homo sapiens) (UniProt P40763). Briefly: ATG_STAT3_CIS: Attagene CIS-FACTORIAL HepG2 Assay for human Signal Transducer and Activator of Transcription 3 (STAT3) (AID 2282963). The settings on record: HepG2, Attagene cis-factorial STAT3 reporter transcription; actives raise or lower the signal. An outline of the steps: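 HepG2 cells transiently transfected with multiple cis-element-driven reporter units report endogenous transcription factor activity. After 24 h compound exposure, reporter mRNA is measured by RT-PCR, 6-FAM labelling, HpaI digestion and capillary electrophoresis. Fitted bidirectionally versus DMSO.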

Experiment [8] can be described thus: ATG_TA_CIS: Attagene CIS-FACTORIAL HepG2 Assay for human TA Basal Promoter (AID 2282964). The settings on record: HepG2 Attagene CIS-factorial TA basal promoter reporter; actives raise or lower the signal. An outline of the steps:
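Read-out: fluorescent reporter-transcript fragments resolved by capillary electrophoresis after RT-PCR and HpaI digestion. Source: HepG2 cells carrying transiently transfected multi-reporter cis constructs, treated 24 h. Endpoint fitted bidirectionally relative to DMSO.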

A short description of experiment [9]: ATG_TCF_b_cat_CIS: Attagene CIS-FACTORIAL HepG2 Assay for human T-Cell-Factor with beta-catenin (TCF/b-cat) (AID 2282965). Conditions: HepG2 TCF/beta-catenin cis-reporter transcription, actives raise or lower the signal. In short, it runs like this: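 HepG2, transient MRTU transfection, cis-element-driven reporters (endogenous TFs). 24 h compound exposure. Readout: reporter mRNA by RT-PCR + 6-FAM primer extension, HpaI digest, capillary electrophoresis. Gain/loss fit vs DMSO baseline.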

Experiment [10] is described as follows: ATG_TAL_CIS: Attagene CIS-FACTORIAL HepG2 Assay for human TAL Basal Promoter (AID 2282966).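 Note: background control endpoint measuring basal TAL promoter reporter mRNA not a specific factor.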 The settings on record: HepG2 Attagene cis-factorial TAL promoter reporter; actives raise or lower the signal. An outline of the steps:
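HepG2 cells were transiently transfected with promoter-driven multiplexed reporter units and dosed for 24 h. Reporter mRNA was measured by RT-PCR with capillary electrophoresis fluorescence; bidirectional fits used DMSO as baseline, serving as a background control.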

Experiment [11] can be described thus: ATG_TGFb_CIS: Attagene CIS-FACTORIAL HepG2 Assay for human Transforming Growth Factor (TGF) (AID 2282967). Conditions: HepG2 Attagene CIS TGFb reporter, mRNA transcription; actives raise or lower the signal. An outline of the steps:
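Transient MRTU transfection of HepG2 (FuGene 6). Dose 24 h. TriZol RNA, oligo(dT) RT, PCR, 6-FAM primer extension, HpaI cut, CE. Bidirectional fit, DMSO = baseline.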

The nature of experiment [12]: ATG_VDRE_CIS: Attagene CIS-FACTORIAL HepG2 Assay for human Vitamin D Receptor Element (VDRE) (AID 2282968). The settings on record: HepG2 VDRE cis-reporter transcription, actives raise or lower the signal. An outline of the steps: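 Transiently transfected HepG2 cells carrying cis-regulated reporter transcription units were exposed for 24 h. Reporter mRNA was measured by RT-PCR with fluorescent labelling and capillary electrophoresis, and fitted in both directions against DMSO.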

For experiment [13], the target named is Nuclear receptor subfamily 1 group I member 3 (Homo sapiens) (UniProt Q14994). Description: ATG_CAR_TRANS: Attagene TRANS-FACTORIAL HepG2 Assay for human Constitutive Androstane Receptor (CAR) (AID 2282969; active = hit-call score of the fitted dose curve at least 0.9, where 1 is the maximum;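 note: activators raise reporter mRNA above DMSO so AC50 marks induction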). The settings on record: HepG2 Attagene TRANS-FACTORIAL CAR reporter. An outline of the steps:
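HepG2 cells transiently transfected with GAL4-UAS reporter units; TRANS format reads activity of exogenous chimeric NR-Gal4 protein. After 24 h dosing, reporter mRNA quantified by RT-PCR, 6-FAM labelling and capillary electrophoresis; gain of signal fitted against DMSO.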

The target in experiment [14] is Steroid hormone receptor ERR1 (Homo sapiens) (UniProt P11474). Description: ATG_ERRa_TRANS: Attagene TRANS-FACTORIAL HepG2 Assay for human Estrogen-Related Receptor alpha (ERRa) (AID 2282971; active = hit-call score of the fitted dose curve at least 0.9, where 1 is the maximum). The settings on record: HepG2 Attagene TRANS reporter, ERRa transactivation. In short, it runs like this:
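HepG2 cells transiently transfected with multiplexed GAL4-UAS reporter units reading chimeric ERRa-Gal4 activity; 24 h compound exposure. Reporter mRNA measured by RT-PCR, 6-FAM labelling, HpaI digest and capillary electrophoresis; gain of signal fitted versus DMSO baseline.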

Experiment [15] deals with X-box-binding protein 1 (Homo sapiens) (UniProt P17861). Description: ATG_Xbp1_CIS: Attagene CIS-FACTORIAL HepG2 Assay for human X-box Binding Protein 1 (XBP1) (AID 2282972). The settings on record: HepG2 XBP1 cis-element reporter, Attagene multiplex; actives raise or lower the signal. An outline of the steps: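 HepG2, transient MRTU transfection (cis-promoter driven), 24 h compound exposure. Total RNA → oligo(dT) RT → PCR → 6-FAM labeling → HpaI cut → CE. Bidirectional fit vs DMSO.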

The nature of experiment [16]: ATG_M_19_TRANS: Attagene TRANS-FACTORIAL HepG2 Assay for M19 Transcription Factor (Internal Marker) (AID 2282974; active = hit-call score of the fitted dose curve at least 0.9, where 1 is the maximum). Conditions: HepG2 Attagene TRANS-FACTORIAL M19 internal marker reporter. In short, it runs like this:
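Fluorescence of 6-FAM-labelled reporter cDNA fragments, separated by capillary electrophoresis, served as the readout. These derived from HepG2 cells carrying transfected GAL4-UAS reporter units after 24 h dosing, with DMSO as negative control.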

Experiment [17] can be described thus: ATG_GAL4_TRANS: Attagene TRANS-FACTORIAL HepG2 Assay for GAL4 (Internal Marker) (AID 2282976; active = hit-call score of the fitted dose curve at least 0.9, where 1 is the maximum). The settings on record: HepG2 Attagene TRANS GAL4 internal marker reporter. An outline of the steps:
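HepG2 cells transiently transfected with multiplexed GAL4-UAS reporter constructs were dosed for 24 h. Reporter mRNA was measured by RT-PCR, 6-FAM primer extension, HpaI digestion and capillary electrophoresis, and gain of signal was fitted relative to DMSO.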

Experiment [18] addresses Estrogen-related receptor gamma (Homo sapiens) (UniProt P62508). Description: ATG_ERRg_TRANS: Attagene TRANS-FACTORIAL HepG2 Assay for human Estrogen-Related Receptor gamma (ERRg) (AID 2282977; active = hit-call score of the fitted dose curve at least 0.9, where 1 is the maximum;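 note: hits increase reporter signal over DMSO so potencies reflect activators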). The settings on record: HepG2 Attagene TRANS reporter, ERRg transactivation. In short, it runs like this: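 Transfect HepG2 with multiple GAL4-UAS reporter transcription units; dose chemicals 24 h; isolate RNA, reverse-transcribe with oligo(dT), PCR-amplify, label with 6-FAM, digest with HpaI; size fragments by capillary electrophoresis. DMSO serves as negative control.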

The target of experiment [19] is Glucocorticoid receptor (Homo sapiens) (UniProt P04150). Description: ATG_GR_TRANS: Attagene TRANS-FACTORIAL HepG2 Assay for human Glucocorticoid Receptor (GR) (AID 2282978; active = hit-call score of the fitted dose curve at least 0.9, where 1 is the maximum;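 note: activators score as hits since higher reporter transcript over DMSO is fitted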). The settings on record: HepG2 Attagene TRANS GR reporter, mRNA transcription. An outline of the steps:
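Fluorescent capillary-electrophoresis quantitation of reporter mRNA is the readout, taken 24 h after dosing human HepG2 cells carrying transiently transfected GAL4-UAS reporter units activated by chimeric NR-GAL4 fusions; activity scored as induction over DMSO.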

Experiment [20] deals with Estrogen receptor (Homo sapiens) (UniProt P03372). Briefly: ATG_ERa_TRANS: Attagene TRANS-FACTORIAL HepG2 Assay for human Estrogen Receptor alpha (ERa) (AID 2282970; active = hit-call score of the fitted dose curve at least 0.9, where 1 is the maximum). The settings on record: HepG2 Attagene TRANS ERa GAL4 reporter, mRNA. In short, it runs like this: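 HepG2 cells transiently transfected with multiplexed GAL4-UAS reporter units; ERa activity read via exogenous chimeric NR-Gal4 protein. After 24 hour compound exposure, reporter mRNA measured by RT-PCR with 6-FAM labelling and capillary electrophoresis; gain-of-signal fitted relative to DMSO.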

One may read the AC50 as the concentration giving half of the maximal activity seen.

Chain of Transcription factor Sp1 (Homo sapiens) (P08047 whole entry, looked up): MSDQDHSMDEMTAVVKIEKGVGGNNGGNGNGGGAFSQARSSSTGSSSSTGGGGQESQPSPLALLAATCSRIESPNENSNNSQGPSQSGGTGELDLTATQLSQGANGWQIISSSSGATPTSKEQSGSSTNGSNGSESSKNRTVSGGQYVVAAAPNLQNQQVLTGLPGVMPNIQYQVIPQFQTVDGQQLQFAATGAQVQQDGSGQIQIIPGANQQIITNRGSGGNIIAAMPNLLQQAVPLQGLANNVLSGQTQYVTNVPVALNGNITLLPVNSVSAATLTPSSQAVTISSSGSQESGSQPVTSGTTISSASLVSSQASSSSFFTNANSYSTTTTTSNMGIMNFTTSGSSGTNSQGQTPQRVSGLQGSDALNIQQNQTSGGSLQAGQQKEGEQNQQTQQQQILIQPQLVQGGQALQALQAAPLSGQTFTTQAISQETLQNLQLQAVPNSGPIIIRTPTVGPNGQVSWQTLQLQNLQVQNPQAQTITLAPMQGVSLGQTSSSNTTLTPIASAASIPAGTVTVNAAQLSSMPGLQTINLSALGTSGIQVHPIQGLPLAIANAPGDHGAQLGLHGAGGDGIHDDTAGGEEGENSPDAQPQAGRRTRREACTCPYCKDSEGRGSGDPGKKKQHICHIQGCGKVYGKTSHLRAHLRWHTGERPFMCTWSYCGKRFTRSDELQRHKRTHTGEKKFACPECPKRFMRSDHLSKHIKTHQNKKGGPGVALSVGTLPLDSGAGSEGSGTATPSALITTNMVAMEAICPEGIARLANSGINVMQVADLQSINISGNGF
Chain of X-box-binding protein 1 (Homo sapiens) (P17861 whole entry, looked up): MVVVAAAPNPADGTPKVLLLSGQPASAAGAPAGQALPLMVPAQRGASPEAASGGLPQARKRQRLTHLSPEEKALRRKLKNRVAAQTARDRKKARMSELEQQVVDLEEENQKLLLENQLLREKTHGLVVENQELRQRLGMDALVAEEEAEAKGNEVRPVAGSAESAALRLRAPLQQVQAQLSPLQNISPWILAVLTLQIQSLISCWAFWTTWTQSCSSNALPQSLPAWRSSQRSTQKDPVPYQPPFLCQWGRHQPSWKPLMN
Chain of Estrogen receptor (Homo sapiens) (P03372 whole entry, looked up, the tested form may be a part): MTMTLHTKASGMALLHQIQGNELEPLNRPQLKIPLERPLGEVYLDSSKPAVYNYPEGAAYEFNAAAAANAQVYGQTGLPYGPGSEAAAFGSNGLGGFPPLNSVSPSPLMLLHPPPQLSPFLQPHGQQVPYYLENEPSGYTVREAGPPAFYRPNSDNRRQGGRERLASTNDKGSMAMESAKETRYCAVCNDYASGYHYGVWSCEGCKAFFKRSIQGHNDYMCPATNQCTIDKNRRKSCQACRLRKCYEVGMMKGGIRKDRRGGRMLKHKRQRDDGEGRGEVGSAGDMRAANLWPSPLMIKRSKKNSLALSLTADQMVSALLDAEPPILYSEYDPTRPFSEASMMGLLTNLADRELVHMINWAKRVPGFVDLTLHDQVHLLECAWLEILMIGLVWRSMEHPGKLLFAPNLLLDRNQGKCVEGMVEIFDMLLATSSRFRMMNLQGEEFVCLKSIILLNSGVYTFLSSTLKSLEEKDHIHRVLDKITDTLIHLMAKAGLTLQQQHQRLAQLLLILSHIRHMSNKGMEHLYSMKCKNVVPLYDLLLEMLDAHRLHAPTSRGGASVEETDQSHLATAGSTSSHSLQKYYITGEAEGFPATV
Chain of Signal transducer and activator of transcription 3 (Homo sapiens) (P40763 whole entry, looked up): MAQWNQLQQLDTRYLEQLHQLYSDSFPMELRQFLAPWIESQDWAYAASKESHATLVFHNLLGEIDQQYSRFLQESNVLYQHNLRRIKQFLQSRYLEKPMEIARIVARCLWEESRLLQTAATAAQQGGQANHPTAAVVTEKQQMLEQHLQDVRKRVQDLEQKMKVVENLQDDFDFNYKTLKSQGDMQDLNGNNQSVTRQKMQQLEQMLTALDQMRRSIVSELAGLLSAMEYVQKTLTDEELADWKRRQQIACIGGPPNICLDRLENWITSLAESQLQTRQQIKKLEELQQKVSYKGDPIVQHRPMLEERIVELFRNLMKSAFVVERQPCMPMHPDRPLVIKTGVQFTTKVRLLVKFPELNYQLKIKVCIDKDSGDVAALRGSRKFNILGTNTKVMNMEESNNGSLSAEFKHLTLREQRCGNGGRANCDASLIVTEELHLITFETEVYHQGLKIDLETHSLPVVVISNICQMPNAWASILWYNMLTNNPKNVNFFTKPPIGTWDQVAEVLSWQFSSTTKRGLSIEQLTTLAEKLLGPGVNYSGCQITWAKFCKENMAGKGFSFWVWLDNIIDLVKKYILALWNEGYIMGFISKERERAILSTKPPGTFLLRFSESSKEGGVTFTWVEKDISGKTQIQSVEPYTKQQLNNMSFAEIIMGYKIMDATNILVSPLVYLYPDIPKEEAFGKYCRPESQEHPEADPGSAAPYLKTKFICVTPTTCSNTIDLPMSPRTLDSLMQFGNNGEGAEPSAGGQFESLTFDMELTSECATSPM
Chain of Glucocorticoid receptor (Homo sapiens) (P04150 whole entry, looked up, the tested form may be a part): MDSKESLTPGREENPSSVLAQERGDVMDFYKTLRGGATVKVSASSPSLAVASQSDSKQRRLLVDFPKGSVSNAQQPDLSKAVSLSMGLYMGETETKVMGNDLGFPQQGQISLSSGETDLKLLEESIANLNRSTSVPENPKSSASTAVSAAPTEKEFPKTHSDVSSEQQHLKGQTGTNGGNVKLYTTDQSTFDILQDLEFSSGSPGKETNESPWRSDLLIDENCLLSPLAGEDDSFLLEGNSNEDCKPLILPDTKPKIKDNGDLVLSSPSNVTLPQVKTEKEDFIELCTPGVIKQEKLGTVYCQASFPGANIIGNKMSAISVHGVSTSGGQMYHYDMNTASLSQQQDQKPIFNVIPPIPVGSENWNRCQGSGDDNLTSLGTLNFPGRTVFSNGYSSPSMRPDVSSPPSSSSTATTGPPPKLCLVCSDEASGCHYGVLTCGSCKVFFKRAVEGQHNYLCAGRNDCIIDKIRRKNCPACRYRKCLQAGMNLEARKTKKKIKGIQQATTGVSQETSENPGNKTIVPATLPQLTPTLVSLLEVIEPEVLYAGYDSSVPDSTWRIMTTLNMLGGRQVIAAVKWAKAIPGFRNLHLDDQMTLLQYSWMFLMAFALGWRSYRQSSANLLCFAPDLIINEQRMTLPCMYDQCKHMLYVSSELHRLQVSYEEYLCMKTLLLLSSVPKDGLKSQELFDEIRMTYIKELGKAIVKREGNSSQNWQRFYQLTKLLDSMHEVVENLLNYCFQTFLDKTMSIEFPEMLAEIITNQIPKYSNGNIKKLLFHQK
Chain of Steroid hormone receptor ERR1 (Homo sapiens) (P11474 whole entry, looked up, the tested form may be a part): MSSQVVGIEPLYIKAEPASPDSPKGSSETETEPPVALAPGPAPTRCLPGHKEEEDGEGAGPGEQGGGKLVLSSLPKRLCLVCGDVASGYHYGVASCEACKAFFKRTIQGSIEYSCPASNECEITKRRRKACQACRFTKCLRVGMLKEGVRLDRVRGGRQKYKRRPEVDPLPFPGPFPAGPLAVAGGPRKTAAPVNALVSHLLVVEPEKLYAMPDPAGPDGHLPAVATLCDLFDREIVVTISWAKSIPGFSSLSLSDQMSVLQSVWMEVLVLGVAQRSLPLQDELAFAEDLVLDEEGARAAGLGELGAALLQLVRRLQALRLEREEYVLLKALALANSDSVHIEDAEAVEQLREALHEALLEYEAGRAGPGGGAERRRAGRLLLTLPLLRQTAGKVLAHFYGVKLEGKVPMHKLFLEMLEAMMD
Chain of Nuclear receptor subfamily 1 group I member 3 (Homo sapiens) (Q14994 whole entry, looked up, the tested form may be a part): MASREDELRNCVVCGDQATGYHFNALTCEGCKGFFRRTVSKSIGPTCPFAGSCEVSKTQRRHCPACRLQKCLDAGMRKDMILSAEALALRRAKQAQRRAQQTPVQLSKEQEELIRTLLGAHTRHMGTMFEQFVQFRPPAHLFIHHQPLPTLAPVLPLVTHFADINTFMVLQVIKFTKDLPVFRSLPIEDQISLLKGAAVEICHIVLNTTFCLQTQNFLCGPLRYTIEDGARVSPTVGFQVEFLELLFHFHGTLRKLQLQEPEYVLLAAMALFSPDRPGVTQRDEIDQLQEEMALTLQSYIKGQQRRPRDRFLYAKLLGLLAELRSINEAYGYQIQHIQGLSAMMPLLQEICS
Chain of Estrogen-related receptor gamma (Homo sapiens) (P62508 whole entry, looked up, the tested form may be a part): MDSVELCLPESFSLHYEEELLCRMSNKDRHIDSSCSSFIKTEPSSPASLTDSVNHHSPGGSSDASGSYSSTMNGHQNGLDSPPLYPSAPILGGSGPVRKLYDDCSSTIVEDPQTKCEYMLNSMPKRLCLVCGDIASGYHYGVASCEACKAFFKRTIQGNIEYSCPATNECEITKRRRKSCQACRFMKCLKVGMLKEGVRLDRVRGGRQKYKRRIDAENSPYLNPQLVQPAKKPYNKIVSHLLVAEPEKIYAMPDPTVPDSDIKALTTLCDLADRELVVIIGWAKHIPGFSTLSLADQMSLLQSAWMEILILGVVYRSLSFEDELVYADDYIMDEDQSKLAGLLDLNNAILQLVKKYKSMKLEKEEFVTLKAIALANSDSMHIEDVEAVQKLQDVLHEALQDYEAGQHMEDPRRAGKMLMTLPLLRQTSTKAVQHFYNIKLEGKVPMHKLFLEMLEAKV

Consider `O=C1c2ccccc2C(=O)c2c(O)c(O)cc(O)c21`, for which the AC50 in experiment [1] is 26600 nM (active). Besides, the result in experiment [2], in experiment [3], in experiment [4], in [5], in [6] and in [7] was inactive. The call in [8], in experiment [9], in experiment [10], in experiment [11], in experiment [12] and in experiment [13] was inactive. The compound was classed as inactive in [14], in experiment [15], in [16], in experiment [17], in experiment [18] and in [19].
Consider `FC(F)(F)C1(F)C(F)(F)C(F)(F)C(F)(F)C1(F)F`, for which the call in [1], in [2], in experiment [3], in experiment [4], in experiment [5] and in [6] was inactive. Further, the call in [7], in experiment [8], in experiment [9], in experiment [10], in [11] and in experiment [12] was inactive. Moreover, the outcome in experiment [20], in experiment [14], in experiment [15], in experiment [16], in [17] and in [19] was inactive.
As to `C[N+](C)(CCCNS(=O)(=O)CCC(F)(F)C(F)(F)C(F)(F)C(F)(F)C(F)(F)C(F)(F)F)CC(=O)[O-]`, the AC50 in experiment [1] was 2.67 nM (active); in [6] it was 3.55 nM (active); in experiment [9], 0.979 nM (active); in experiment [20], 37.3 nM (active). The outcome in experiment [2], in experiment [3], in experiment [4], in experiment [5], in experiment [7] and in experiment [8] was inactive. The result in experiment [10], in experiment [11], in [12], in experiment [13], in experiment [14] and in experiment [15] was inactive. Moreover, the compound was called inactive in [18] and in experiment [19].
As for `Oc1cc2ccccc2cc1O`, the result in experiment [1], in experiment [3], in experiment [4], in [5], in experiment [6] and in [7] was inactive. Also, the call in experiment [8], in experiment [9], in [10], in experiment [11], in experiment [12] and in experiment [13] was inactive. In addition, the outcome in experiment [20], in experiment [15] and in [16] was inactive. Besides, the concentration at half-maximal activity (AC50) in experiment [2] was 100000 nM (active).
